Inconclusive results are not listed. Where a call stands in place of a potency, no number is given. Values without a mark were called inactive. Calls of active or inactive are those of the source. Calls come from the whole dose curve.
Target: 5-hydroxytryptamine receptor 2A (Homo sapiens) (UniProt P28223)
Test: 5-hydroxytryptamine receptor 2A (HTR2A) small molecule agonists, cell-based qHTS assay (AID 1963587); note: nearly all actives have a fitted effect of over 30% in size
Conditions: HTR2A-CHO cells, calcium flux fluorescence, agonist mode; series mostly up to 76.8 µM; activation: at the top concentration
Text: National Center for Advancing Translational Sciences [NCATS]
Division of Preclinical Innovation [DPI]
U.S. Environmental Protection Agency [EPA]
National Institutes of Environmental Health Sciences [NIEHS]
National Toxicology Program [NTP]
U.S. Food and Drug Administration [FDA]
The HTR2A receptor is a subtype of the 5-HT2 receptor that belongs to the serotonin receptor family and is a G protein-coupled receptor (GPCR). The HTR2A-CHO cell line stably expressing human 5-hydroxytryptamine receptor 2A (HTR2A) can be used for screening agonists of interactions between 5-HT2 and its ligands. The HTR2A-CHO calcium flux assay is a homogeneous fluorescence-based assay for detecting the intracellular calcium level using FDSS kinetic plate reader system.
HTR2A-CHO cells were dispensed at 2000 cells/3uL/well in 1536-well black-clear bottom plates using a Multidrop Dispenser. After the assay plates were incubated at a 37 C/5% CO2 incubator for 18 h, 3 uL of Dye Loading Buffer was transferred to the assay plate by a Flying Reagent Dispenser. The assay plates were incubated at 37 C for 1h. For agonist mode, 23 nL of compounds dissolved in DMSO, positive controls or DMSO only was transferred to the assay plate by a pin tool. The fluorescence intensity in the plates was measured using FDSS 7000EX kinetic plate reader for 2 min at 1 sec intervals.
Potency is the fitted concentration of half-maximal effect.

5-hydroxytryptamine receptor 2A (Homo sapiens), sequence (P28223 whole entry, looked up): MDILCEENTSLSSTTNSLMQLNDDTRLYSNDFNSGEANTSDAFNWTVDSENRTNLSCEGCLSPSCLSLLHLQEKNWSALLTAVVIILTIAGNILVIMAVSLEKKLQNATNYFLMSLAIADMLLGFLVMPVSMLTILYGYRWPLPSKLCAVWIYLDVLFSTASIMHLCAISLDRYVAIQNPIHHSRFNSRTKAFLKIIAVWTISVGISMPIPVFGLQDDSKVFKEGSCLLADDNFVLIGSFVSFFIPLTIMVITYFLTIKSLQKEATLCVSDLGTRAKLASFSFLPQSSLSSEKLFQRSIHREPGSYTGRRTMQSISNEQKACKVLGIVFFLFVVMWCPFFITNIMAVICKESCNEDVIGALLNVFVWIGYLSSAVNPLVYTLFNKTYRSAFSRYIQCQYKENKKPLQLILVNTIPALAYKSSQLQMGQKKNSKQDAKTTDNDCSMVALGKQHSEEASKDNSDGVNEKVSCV

Structure (SMILES) | Potency | activation
C=CC(=O)OCCO | inactive | –
Clc1ccc(C(Cl)(Cl)Cl)cn1 | – | -7.99%
CC[N+]1(CC)CCC(OC(=O)C(O)(c2ccccc2)c2ccccc2)C1 (stereo not given) | – | 18.3% [at 35.6 µM]
ClCc1ccccc1CCl | – | -4.64%
[Cd+2].[Cl-].[Cl-] | inactive | –
CCOC(=O)Nc1cccc(OC(=O)Nc2ccccc2)c1 | – | -2.11%
CN(C)NC(=O)CCC(=O)O | inactive | –
CC1(C)C(=O)NC(=O)NC1=O | – | 2.24%
Nc1ncn[nH]1 | inactive | –
C[N+](=O)[O-] | – | -1.17%
COC(C)(C)C | – | -0.0084%
Cc1cc(Cl)ccc1N=CN(C)C | inactive | –
O=C1C(Cl)=C(Cl)C(=O)c2ccccc21 | 6.94 µM (active) | –
CCCCCCI | – | -0.0444%
ClC1=C(Cl)[C@]2(Cl)[C@@H]3[C@@H](Cl)[C@H](Cl)C[C@@H]3[C@@]1(Cl)C2(Cl)Cl | – | -0.279%
c1ccc(-c2ccccc2)cc1 | inactive | –
CCOC(=O)c1ccccc1C(=O)OCC | inactive | –
CON(C)C(=O)Nc1ccc(Cl)c(Cl)c1 | inactive | –
C1CCC(NC2CCCCC2)CC1 | inactive | –
CNC(=O)CSP(=S)(OC)OC | inactive | –

Structure (SMILES) | Potency | activation
ClC(Cl)(Cl)C(Cl)(Cl)Cl | – | -1.47%
c1ccc(Nc2ccc3ccccc3c2)cc1 | inactive | –
C/C(=N\NC(=O)Nc1cc(F)cc(F)c1)c1ncccc1C(=O)O | inactive | –
Cc1cc(-c2cc(C)c(N)c(C)c2)cc(C)c1N | – | 19.8%
CCCBr | – | -1.58%
CCCCCCCCCCCC[N+](C)(C)CCOc1ccccc1 | 43.7 µM (active) | –
CN(C)CCC#N | inactive | –
O=P(OCC(Br)CBr)(OCC(Br)CBr)OCC(Br)CBr (stereo not given) | inactive | –
COc1ccc2c(c1OC)C(=O)O[C@@H]2[C@H]1c2cc3c(cc2CCN1C)OCO3 | – | 7.81%
Cn1c(N)nc2c3cccnc3ccc21 | – | 5.98%
CCN(CC)c1ccccc1 | inactive | –
CCOP(=S)(OCC)Oc1ccc([N+](=O)[O-])cc1 | inactive | –
CC(C)(C)OOC(C)(C)C | inactive | –
CC1OC(C)OC(C)O1 (stereo not given) | inactive | –
CC1CC(CC2CCC(N)C(C)C2)CCC1N (stereo not given) | – | 6.38%
N#CN=C(N)N | inactive | –
Cc1ncc2n1-c1ccc(Cl)cc1C(c1ccccc1F)=NC2 | – | -2.13% [at 35.6 µM]
CCCN(CCC)c1c([N+](=O)[O-])cc(C(C)C)cc1[N+](=O)[O-] | inactive | –
c1ccc2c(c1)-c1cccc3cccc-2c13 | inactive | –
C#CCO | – | -0.0615%

Source: PubChem BioAssay (Tox21)
